Screens from PubChem BioAssay.
Compounds with a hit are over-represented: about 4.5% of the library has one in this group of screens.
GDH-TPI counter: GDH-TPI coupling enzyme inhibitors, primary screen, artefact control for M. tuberculosis FBA inhibitor project, biochemical, absorbance, full deck. GDH-TPI coupled enzyme counterscreen, NADH absorbance. inhibition, % at 4.8 µM. 360,000 tested, 1.2% active; in the data active = inhibition above about 30%;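 note: 0% = DMSO wells and 100% = wells lacking the enzyme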
Mtb FBA inh: Mtb FBA enzyme inhibitors, primary screen, biochemical, fluorescence, strain H37Rv. inhibition, % at 1 µM. AID 588726, 2011. purified M. tuberculosis FBA, fluorescence read-out. Fructose-bisphosphate aldolase (Mycobacterium tuberculosis (strain ATCC 25618 / H37Rv)), …. 360,000 tested, 2.3% active; in the data active = inhibition above about 27%;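 note: 0% = vehicle and 100% = reference inhibitor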
Target sequence (P9WQA3 whole entry, looked up): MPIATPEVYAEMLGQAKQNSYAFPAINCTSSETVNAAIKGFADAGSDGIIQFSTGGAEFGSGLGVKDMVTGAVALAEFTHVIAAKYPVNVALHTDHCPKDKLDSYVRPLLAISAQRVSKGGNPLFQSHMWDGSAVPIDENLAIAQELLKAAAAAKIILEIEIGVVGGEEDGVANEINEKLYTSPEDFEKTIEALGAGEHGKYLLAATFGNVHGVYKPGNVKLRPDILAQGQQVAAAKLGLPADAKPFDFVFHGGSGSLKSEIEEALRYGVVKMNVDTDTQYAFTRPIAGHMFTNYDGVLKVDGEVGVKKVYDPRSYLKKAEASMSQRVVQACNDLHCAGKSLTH
BJeLR lethal: MLPCN primary cell-based screen for lethality selective to Ras in HRASV12 cells; 300,000 tested, 0.17% active; inhibition, % (no concentration beside the values); BJeLR (HRASV12) viability, CellTiter-Glo ATP luminescence, 48 h; in the data active = inhibition above about 50%
PrPC surface inh: inhibitors of human cell surface prion protein PrPC, primary screen, cell-based, TR-FRET | Major prion protein (Homo sapiens), P04156 | TR-FRET read-out | inhibition, % at 13.8 µM | 370,000 tested, 0.43% active | AID 720596, 2013; in the data active = inhibition above about 24%; note: 0% = median of the test wells and 100% = reference compound wells
PrP UTR inh: inhibition of PrP 5' UTR reporter expression; 340,000 tested, 0.35% active; cell-based PrP 5' UTR mRNA reporter, plate reader; inhibition, % (test concentration not listed); AID 488862, 2010; in the data active = inhibition above about 52%; note: 0 = median of the neutral control wells
PfHsp40 yeast: rescue of yeast from PfHsp40 toxicity, primary screen, S. cerevisiae, ATP luminescence | 340,000 tested, 0.68% active | AID 504582, 2011 | S. cerevisiae expressing PfHsp40, growth rescue | growth rescue, % at 12.5 µM; in the data active = growth rescue above about 28%, passing the limit was not always enough;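 note: yeast W303a lacking pdr1 and pdr3 grown in galactose medium; growth measured after three days at 30 °C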
An asterisk follows results filed as active; ? = inconclusive; nt = no result given; + = active, no number; ! = not confirmed by another sample.

SMILES	GDH-TPI counter	Mtb FBA inh	BJeLR lethal	PrPC surface inh	PrP UTR inh	PfHsp40 yeast
Cc1noc(/C=C/N(C)C)c1S(=O)(=O)N1CCCC(C(=O)NCc2ccccc2Cl)C1 (stereo unspecified)	31.6*	-0.7	2.3	-0.9	-0.1	0.7
COc1ccc(/C=N/N=C2/NC(=O)C(c3ccccc3)S2)c(OC)c1 (stereo unspecified)	31.5*	-4.2	-7.2	-7.1	-5.6	0.7
COc1ccccc1C1CCN(c2cc(O)ccc2[N+](=O)[O-])CC1	7.5	-11.6	4.8	-8.8	-30.2	123.8*
COc1ccc(/C=C2\SC(=O)N(CC(=O)NNC(=O)c3ccccc3O)C2=O)cc1	33.0*	-1.3	-3.9	5.6	-17.8	-0.4
O=C1Nc2ccc([N+](=O)[O-])cc2C1(O)N1CCCCCC1 (stereo unspecified)	33.5*	-0.6	-11.7	-18.0	-16.1	-1.0
O=C(O)c1ccc(N/N=C/c2cc3cc4c(cc3nc2Cl)OCCO4)cc1	39.2*	7.7	-3.4	-6.6	45.9	-1.6
Cc1cccn2c(=O)c3cc(S(=O)(=O)c4ccccc4)c(=N)n(Cc4ccco4)c3nc12	6.3	21.5	-16.5	0.2	-25.3	-1.0
O=C(Nc1ccc(OC(F)(F)F)cc1)Nc1c(-c2ccccc2)nc2ncccn12	nt	nt	nt	-4.4	nt	nt
CCn1cc(/C=C(\NC(=O)c2ccc(OC)cc2)C(=O)NCCCn2ccnc2)c2ccccc21	37.2*	-4.5	nt	-5.7	nt	nt
CC(=O)NC(CC(=O)NCCN1C(=O)S/C(=C\c2ccccc2)C1=O)c1ccccc1 (stereo unspecified)	47.5*	1.3	10.1	-7.0	-8.1	-0.4
O=C(O)COc1ccc(/C=N/NC(=O)c2cccc3ccccc23)cc1	16.4	-2.0	-10.5	-7.1	-9.3	-0.2
CCN(CC)c1ccc2c(Cl)c(Br)c(=O)oc2c1	16.3	6.9	2.1	nt	3.4	0.7
COC(=O)/C(C#N)=C/c1c(N2CCN(c3ccccc3)CC2)nc2c(C)cccn2c1=O	-1.1	-1.1	-0.3	-7.5	-3.2	1.1
Nc1ccc(C#Cc2ccc3sc4ccccc4c(=O)c3c2)cc1	18.4	0.8	5.5	12.3	-44.7	-0.9
COc1ccc2c(c1)OC[C@H]1[C@H]2N2C(=O)c3cc(Br)ccc3NC(=O)[C@@]2(C)[C@H]1c1ccccc1	24.7	0.1	nt	nt	-6.9	333.3*
CCOc1ccccc1-c1ccc(C(=O)NCc2ccccc2)o1	13.6	+	-5.8	1.2	-26.7	12.4
CCOC(=O)c1cnn(CCOC(=O)c2cccs2)c1NC(=O)c1cccs1	6.4	3.5	nt	-4.2	-6.3	-0.3
O=C(NC(=S)NCc1ccccc1)c1cccc(Cl)c1	4.6	1.1	0.1	4.3	-8.7	28.9*
Cn1cc(C(=O)N/N=C/C(Br)=C/c2ccccc2)ccc1=O	43.6*	1.7	-4.7	2.1	-29.1	-1.3
COc1ccc(/C=N/NC(=O)c2cc(-c3ccccc3OC)nc3ccccc23)cc1COC(C)=O	10.6	-0.8	-5.4	-7.1	6.6	-0.8
CC1CC2c3cccc(C(=O)O)c3C(=O)N2c2ccc(Cl)cc21 (stereo unspecified)	-4.3	1.4	0.9	5.8	-11.2	-0.9
COC(=O)[C@@H]1N=C(c2ccc(OC)cc2)O[C@]12C(=O)N(Cc1cn(-c3ccccc3)nn1)c1cccc(Cl)c12	nt	nt	nt	-4.0	nt	nt
O=C(COCc1ccccc1)N1CC[C@H]2[C@H](CCCN2Cc2ccccc2)C1	nt	nt	nt	-2.1	nt	nt
CCC(=O)NC(c1ccccc1OC)c1ccc2cccnc2c1O (stereo unspecified)	0.2	-0.7	24.3	nt	39.1	?
O=C(CSc1cccs1)NCCc1ccccc1	6.5	2.3	4.2	0.9	1.1	-0.4
SMILES	GDH-TPI counter	Mtb FBA inh	BJeLR lethal	PrPC surface inh	PrP UTR inh	PfHsp40 yeast
O=C(CSc1nc2ccccc2c(=O)n1Cc1ccco1)NCc1ccccc1	-0.9	1.5	2.3	-3.2	-0.5	0.1
N#C/C(=C\Nc1ccccc1O)c1nc2ccccc2o1	32.6*	-1.0	-5.3	-7.4	-38.6	452.0*
CC1(c2ccccn2)Nc2ccccc2-c2nc3ccccc3n21 (stereo unspecified)	23.0	111.8*	-1.2	-3.5	-90.8	-0.7
CCOC(=O)[C@H](Cc1ccccc1)NC(=O)[C@H]1C[C@@]2(N3CCCCC3)c3ccccc3N(C(=O)OC(C)(C)C)[C@H]2N1C(=O)OC(C)(C)C	nt	nt	nt	9.5	nt	nt
COc1ccc(-c2oc3ccccc3c(=O)c2OC(C)=O)cc1	46.3*	+	4.1	0.4	-51.9	4.4
Cc1cc(C)nc(NC(=O)CSc2nc3ccccc3s2)n1	13.6	0.3	0.7	2.2	-62.5	-0.2
Cc1ccn2c(C(=O)N/N=C/c3ccc(Cl)cc3)c(C)nc2c1	9.6	2.0	19.9	3.5	-26.4	-2.3
CCN(CC)c1ccc(C(=O)OCC(=O)NC(C)(C)C)cc1	56.8*	-2.1	1.7	3.1	-14.2	-1.3
CCc1ccc(NC(=O)CSc2nnc(CNC(=O)c3ccco3)o2)cc1	-6.7	-1.9	3.8	-1.5	-14.2	0.0
O=C(Nc1ccc(-c2nc3ccccc3o2)c(O)c1)c1cc(-n2cnnc2)ccc1Cl	42.5*	13.1	2.1	4.4	1.4	0.4
N#C/C(=C\c1ccc(O)cc1)C(=O)O	34.7*!	-1.2	nt	-4.8	-15.5	-1.2
COc1cc2c(cc1OC)/C(=C/C(=O)c1ccccc1)NCC2	22.3	3.1	7.1	0.6	3.2	40.9*
COc1ccccc1NC(=S)NNC(=O)c1ccccc1	11.7	4.0	2.4	-2.5	-55.1	28.9*
COc1cccc(CNC(=O)CCCN2C(=O)COc3ccc(C)cc32)c1OC	nt	nt	nt	-8.2	nt	nt
CCC[C@H]1[C@@H](OC(=O)N2CCOCC2)CC[C@@]23CCCN2C(=O)CCC[C@@H]13	nt	nt	nt	1.9	nt	nt
C=CCNc1sc(C(=O)c2ccc(Br)s2)c(N)c1C#N	9.1	-0.1	-5.0	-15.0	-19.0	-0.9
COc1ccc(/C=C/C(=O)N/C(=C\c2ccco2)C(=O)NCCc2nc3ccccc3[nH]2)cc1	34.2*	-2.8	4.0	-14.4	-16.9	1.9
COc1ccc(OC)c(/C=N/NC(=O)Cn2ccnc2C)c1	14.2	165.4*	5.6	1.8	-14.2	0.1
COc1ccc2cc3cc(C(=O)NC(C)C)oc3nc2c1	31.5*	+	3.8	-18.8	-92.9	-0.5
O=C1/C(=C/c2ccncc2)SC(=S)N1Nc1ccccc1	21.4	-1.5	22.3	9.1	nt	nt
Cc1nc(SCc2ccc(OCCC(C)C)cc2)n[nH]1	7.0	0.6	5.6	12.2	-58.2	300.9*
